Giardia kill = kills Giardia lamblia. activity change, % at 7.66 µM, hits read low. Giardia lamblia trophozoite viability. AID 540267. actives 0.15% (n = 340,000); in the data active means activity change below about -80%; inconclusive means between about -30% and that limit;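 further: parasites exposed to compound for two days anaerobically before the ATP read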
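Trophozoite viability was measured as ATP-dependent luminescence, read 15-30 min after reagent addition. Before that, parasites at 100 cells/well were exposed to compounds for 48 h, anaerobically, at 37 deg C.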
p53 reactivation = re-activators of mutant p53 | H1299 p53-A138V BP100-luciferase reporter, luminescence, 24 h | Potency, µM (titrated, usually from 92.2 µM), usual class: activators | actives 0.063% (n = 320,000) | AID 504706; further: nearly all actives have a fitted effect of over 45% in size
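H1299 (p53-null), stable ts p53-A138V + BP100-Luc; 1000 cells/well, Opti-MEM/10% FBS; cpd 4 pt, 1:5; 24 h, 37 deg C, 5% CO2; detection reagent 10 min RT; luminescence.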
Gal4-VP16 FLuc = counter-screen for ROR gamma inhibitors: Gal4-VP16 reporter; Drosophila S2 Gal4-VP16 UAS-luciferase, luminescence, 20 h; Potency, µM (top dose mostly 53.6 µM), usual class: inhibitors; actives 3.5% (n = 310,000); AID 2546;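 further: Gal4-VP16 expression switched on by copper sulfate through the metallothionein promoter; nearly all actives have a fitted effect of over 50% in size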
RORg inh = inhibitors of mouse ROR gamma transcriptional activity; P51450; Drosophila S2 Gal4-RORgamma UAS-luciferase reporter, 20 h; Potency, µM (top dose mostly 53.6 µM), most hits filed as inhibitors; actives 5.4% (n = 310,000); further: nearly all actives have a fitted effect of over 60% in size
Target sequence (P51450 whole entry, looked up, the tested form may be a part): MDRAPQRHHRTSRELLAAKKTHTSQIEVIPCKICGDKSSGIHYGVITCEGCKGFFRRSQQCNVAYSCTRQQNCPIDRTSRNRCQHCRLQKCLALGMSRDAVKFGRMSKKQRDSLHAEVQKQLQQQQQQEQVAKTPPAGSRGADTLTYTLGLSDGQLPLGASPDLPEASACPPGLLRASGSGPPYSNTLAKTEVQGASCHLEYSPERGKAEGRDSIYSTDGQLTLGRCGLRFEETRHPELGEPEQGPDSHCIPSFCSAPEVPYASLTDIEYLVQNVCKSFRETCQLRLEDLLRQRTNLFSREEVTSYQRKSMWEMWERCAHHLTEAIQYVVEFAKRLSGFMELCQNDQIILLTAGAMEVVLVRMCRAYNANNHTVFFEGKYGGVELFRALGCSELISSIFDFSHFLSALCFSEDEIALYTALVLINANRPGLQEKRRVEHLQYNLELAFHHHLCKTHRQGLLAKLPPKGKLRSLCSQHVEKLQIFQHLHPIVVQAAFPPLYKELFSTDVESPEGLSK
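Drosophila Schneider cells stably carrying a metallothionein-driven Gal4 DBD–ROR gamma fusion and a UAS-Photinus luciferase reporter were exposed to compound for 1 hr, then induced with copper sulfate (700 uM final) for 20 hr at ambient temperature before luminescence reading.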
BRCA1 expr up = BRCA1 expression activation | AID 624202 | actives 1.1% (n = 380,000) | Potency, µM (doses to about 46.1 µM), actives largely listed as activators | MCF7-BRCA1-FFLuc reporter, luminescence, 48 h; response scale: scaled: vehicle 0%, 10 µM genistein 100%; further: nearly all actives have a fitted effect of over 80% in size
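Compounds are tested at multiple concentrations on MCF7 BRCA1-luciferase reporter cells seeded at 2000 per well; after 48 h, a single luminescence end-point is taken and curves fitted to the normalized data.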
ELG1 repair inh = inhibitors of ELG1-dependent DNA repair in HEK293T cells; HEK293T ELG1-luciferase reporter, luminescence, 16 h; DNA damage induced by 5-fluorouridine; Potency, µM (doses to about 46.1 µM), most hits filed as inhibitors; actives 2.3% (n = 330,000); further: nearly all actives have a fitted effect of over 55% in size
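DMSO vehicle served as the neutral condition. Each well held 2,000 cells given 5-fluorouridine plus compound; after 16 hr at 37 °C/5% CO2, ONE-Glo was added and luciferase measured 30 min later.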
Hits are given with their value; – = inactive; ? = inconclusive; · = no result given; [ ] = another dose, or the depositor's remark. In the library only some 7.6% were active in any assay of this set; here they are far more common. Unless noted, the call rests on the fitted dose curve; in most records, active means well fitted curve in the direction sought with a large enough effect; inconclusive means small, poorly fitted or top-dose-only effect, or another doubt; inactive means no such curve, though single readings can be large; an effect the other way counts as inactive or inconclusive.

SMILES	Giardia kill	p53 reactivation	Gal4-VP16 FLuc	RORg inh	BRCA1 expr up	ELG1 repair inh
CN(NS(=O)(=O)c1ccc(Br)cc1)c1nc(C(F)(F)F)nc2ccccc12	–	–	?	?	–	20.6µM
Cc1ccc(S(=O)(=O)Nc2nc3ccccc3nc2Nc2cccc(S(=O)(=O)N3CCCC3)c2)cc1	–	–	–	?	–	21µM
CC(=O)OC[C@@H]1CN(Cc2ccccc2)C[C@H](n2cnc3c(N4CCCC4)ncnc32)O1	·	·	·	·	–	·
COc1ccc2sc(-c3ccc(S(C)(=O)=O)cc3)c(C(=O)NCCCN3CCCC3=O)c2c1	–	–	·	·	–	16µM
COc1ccc(CC(=O)OCC(=O)NC2CCCCC2)cc1	–	–	·	·	–	?
COc1ccc(-c2oc3c(c2C(=O)OCCCO)C(OCCCCCO)CCC3)cc1 (stereo not drawn)	·	·	·	·	–	·
COc1cccc(-c2c(C(=O)N/N=C/c3ccc(C)s3)nnn2-c2nonc2N)c1	–	–	5.6µM	2.5µM	–	–
COc1ccccc1N1CCN(C(=O)c2ccccc2SCC(=O)NCc2ccco2)CC1	–	–	·	·	–	–
O=C(Nc1nnc(Cc2ccccc2)s1)c1ccco1	–	–	–	?	12.6µM	?
C[Si](C)(C)n1ccnc1	?	–	–	–	–	–
CCOC(=O)C(C(=O)Nc1nc2ccccc2s1)C1CCCCC1 (stereo not drawn)	–	–	–	5µM	–	–
CC(C)(C)CC(=O)Nc1nnc(CCc2ccccc2)s1	–	·	–	?	?	?
CC(C)Oc1ccc(/C=N/NC(=O)c2ccc(N(Cc3ccccc3)S(C)(=O)=O)cc2)cc1	–	–	?	?	–	?
N#C/C(=N/Nc1ccc(OC(F)(F)F)cc1)C(N)=S	–	–	4.5µM	4.5µM	–	?
CC(Oc1ccccc1F)C(=O)NNC(=O)CCNC(=O)c1ccco1 (stereo not drawn)	–	–	·	·	–	–
Cc1ccc(-c2[nH]ncc2/C=N/n2c(C)nc3ccccc3c2=O)cc1	–	–	–	–	–	9.2µM
CC(C)(C)c1cc(-c2n[nH]c(=S)n2-c2ccc(Cl)cc2)n[nH]1	–	–	–	7.1µM	–	–
N#Cc1c(Nc2cccc(F)c2)sc(C(=O)c2ccc(Cl)cc2)c1N	·	·	·	·	–	·
CCOc1ccc(NS(=O)(=O)c2ccc(C(=O)NCCCN3CCCC3=O)cc2)cc1	–	–	–	?	–	–
COc1cc(SC)ccc1C(=O)Nc1ccccc1	–	?	–	–	–	?
CCOc1ccc(C(C)=O)cc1N1C(=O)C2C3C=CC(O3)C2C1=O (stereo not drawn)	–	–	6.3µM	6.3µM	–	?
CC(=O)c1cnc2c(-c3ccc(Cl)cc3)cnn2c1C	–	?	–	–	3.5µM	?
Cc1cc(C)n(-c2nnc3c4ccccc4n(C)c3n2)n1	–	–	?	3.2µM	1.4µM	?
Cc1ccc(NC(=S)NNC(=O)CCn2cc(C)cn2)cc1	–	–	1.4µM	0.28µM	–	–
Cc1ccc(/C=C/C(=O)NC(=S)N2CCN(c3ccc(F)cc3)CC2)cc1	–	–	–	?	–	–
SMILES	Giardia kill	p53 reactivation	Gal4-VP16 FLuc	RORg inh	BRCA1 expr up	ELG1 repair inh
CN(C)S(=O)(=O)N1CCN(C(=O)c2cccc(Br)c2)CC1	–	–	–	–	–	–
Cc1cccc(Nc2nc(N)nc(CN3CCN(c4ccc(F)cc4)CC3)n2)c1	–	–	–	–	–	?
C=CCn1cnc2c(c1=O)c1nc3ccccc3nc1n2/N=C/c1cc(OC)c(OC)c(OC)c1	–	–	–	–[10 µM]	–	5.8µM
COc1ccc(C(=O)Nc2ccc(N3CCOCC3)cc2)cc1S(=O)(=O)NC1CCCC1	–	–	–	–	–	?
Cn1c(=O)c2cc(NC(=O)Nc3cccnc3)ccc2n1-c1ccc(C(C)(C)C)cc1	·	·	·	·	–	·
COc1ccc(C(=O)Nc2nc3ccccc3[nH]2)cc1	?	–	6.3µM	2.8µM	–	?
COc1cc(OC)c(C(=O)OCCCOC(=O)c2cc(OC)c(OC)cc2OC)cc1OC	–	?	10µM	7.94µM	–	11.6µM
CC(C)Oc1ccccc1OCCCOc1cccc2cccnc12	–	–	–	14.1µM	–	?
BrC(=C\c1ccccc1)/C=N/Nc1nc2ccccc2[nH]1	–	?	5.01µM	3.16µM	–	?
CC[C@H](C)[C@@H](CN[C@H](CCCCNC)CNC)NCC1CCCC1	–	–	–	–	–	–
COc1cc(SC)ccc1C(=O)NCCc1c[nH]c2ccccc12	–	·	–	?	–	–
Cn1cnc2cc(NCc3ccccc3Cl)ccc21	–	–	–	–	7.9µM	?
O=C(NC(=S)Nc1ccccc1N1CCOCC1)c1cccs1	–	–	14.1µM	6.31µM	–	–
O=C(Cn1ncn2c(cc3ccccc32)c1=O)NCc1ccco1	–	–	–	5.6µM	–	–
CCOC(=O)c1cc(-c2ccccc2)sc1NC(=S)Nc1cccc(C)n1	–	–	–	–	–	–
COc1ccc(S(=O)(=O)N(C)C)cc1NCC(=O)Nc1ccc(F)cc1F	–	–	–	–	–	–
Cc1c(C(=O)c2ccc(Cl)cc2[N+](=O)[O-])c2ccccn2c1CCC#N	-100.5	–	–	–	–	–
O=C(N/N=C/C(Br)=C\c1ccccc1)c1ccc2nc[nH]c2c1	–	–	7.9µM	14µM	–	?
CCOc1ccccc1NC(=O)CCCN1C(=S)NC(C)(C)CC1C (stereo not drawn)	–	–	?	14.1µM	–	–
CC1=NN(C(=O)CCc2ccccc2)C(O)(c2ccncc2)C1 (stereo not drawn)	–	–	?	1.78µM	–	–
CN(C)CCCN(C(=O)c1ccc([N+](=O)[O-])o1)c1nc2cc3c(cc2s1)OCO3	?	–	?	12.6µM	–	–
O=C(CCCN1C(=O)/C(=C\c2cccs2)SC1=S)Nc1ccc(C(=O)O)cc1	–	–	–	–	–	–
COc1cccc(C(=O)Nc2nc3ccccc3[nH]2)c1	?	–	10µM	4µM	?	?
COc1cc(NC(=O)C2CC2)c(C(=O)O)cc1OC	–	–	–	?	–	–
CC(NC(=O)/C(C#N)=C/c1ccc([N+](=O)[O-])o1)c1ccccc1 (stereo not drawn)	–	–	2.5µM	5µM	–	–
O=C(Cc1ccccc1)NC(NCCc1ccccc1)C(Cl)(Cl)Cl (stereo not drawn)	–	–	–	–	–	–
CC(C)c1nnc(NC(=O)CSc2nnc(-c3ccco3)o2)s1	–	–	18µM	11µM	–	–
